# TPT1 inhibitor: blocks Candida albicans tRNA 2'-phosphotransferase; recombinant caTPT1, FP RNA substrate dephosphorylation; inhibition, % at 5 µM; 0.81% of 300,000 active; AID 1962;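 active = inhibition above the mean of all tested compounds plus 3 SD, set per screening campaign, cut at about 24% in these data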;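 also: plate controls were DMSO alone for no effect and ferristatin control at 100 nM for full effect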
# CRFR2-BP ag: agonists of human CRF-binding protein/CRF-R2 receptor complex | AID 588473 | activation, % at 13.2 µM | HEK293 CRF-R2/CRF-BP, calcium dye fluorescence (FLIPR); percent of saturating CRF peptide response | 0.46% of 350,000 active;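 active = activation of at least 50%, plus an integration ratio under a set limit after plate pattern correction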;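 also: plate controls were neutral control wells without compound for no effect and CRF at EC100 for full effect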
# IDE cell inh: cellular human IDE inhibition; AID 434962; 0.41% of 320,000 active; HEK cells, FAbetaB cleavage, fluorescence polarization; P14735; inhibition, % at 5.59 µM;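 active = percent inhibition above the average of all tested compounds plus 3 SD, set per screening campaign, cut at about 16% in these data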;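 also: IDE supplied by intact live HEK cells; FP after avidin binding of uncleaved biotin substrate so inhibition keeps polarization high; 0% = DMSO wells and 100% = 60 µM reference IDE inhibitor Ii1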
# Target sequence (P14735 whole entry, looked up): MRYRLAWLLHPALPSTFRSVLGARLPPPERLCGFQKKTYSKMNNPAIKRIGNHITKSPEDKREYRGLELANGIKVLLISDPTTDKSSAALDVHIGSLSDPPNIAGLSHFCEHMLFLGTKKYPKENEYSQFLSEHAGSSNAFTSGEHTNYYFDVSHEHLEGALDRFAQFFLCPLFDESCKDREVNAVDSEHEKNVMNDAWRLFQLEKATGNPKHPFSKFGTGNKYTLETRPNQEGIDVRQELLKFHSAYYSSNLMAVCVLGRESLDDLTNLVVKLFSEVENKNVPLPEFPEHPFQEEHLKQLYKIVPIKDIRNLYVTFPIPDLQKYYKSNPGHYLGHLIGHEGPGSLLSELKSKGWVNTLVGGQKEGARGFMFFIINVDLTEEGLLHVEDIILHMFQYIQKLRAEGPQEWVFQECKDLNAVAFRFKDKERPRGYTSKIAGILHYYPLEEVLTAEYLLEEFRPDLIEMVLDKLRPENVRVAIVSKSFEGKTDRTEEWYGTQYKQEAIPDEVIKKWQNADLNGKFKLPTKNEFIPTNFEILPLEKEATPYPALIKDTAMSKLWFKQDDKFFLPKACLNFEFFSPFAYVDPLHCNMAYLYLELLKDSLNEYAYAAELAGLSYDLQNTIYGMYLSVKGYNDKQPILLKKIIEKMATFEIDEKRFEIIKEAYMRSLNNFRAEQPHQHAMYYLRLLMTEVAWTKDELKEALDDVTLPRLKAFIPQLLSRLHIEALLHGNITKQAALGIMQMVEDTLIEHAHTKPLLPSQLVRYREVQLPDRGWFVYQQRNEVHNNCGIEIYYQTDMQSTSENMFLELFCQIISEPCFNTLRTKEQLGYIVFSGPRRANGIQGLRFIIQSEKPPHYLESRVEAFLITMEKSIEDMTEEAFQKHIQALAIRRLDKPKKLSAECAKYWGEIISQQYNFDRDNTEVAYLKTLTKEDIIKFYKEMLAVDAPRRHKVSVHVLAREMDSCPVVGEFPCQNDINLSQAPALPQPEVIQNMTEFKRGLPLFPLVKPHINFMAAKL
# IDE act: activators of human insulin-degrading enzyme in cells; HEK cells, FAbeta-B cleavage, fluorescence polarization; 0% vehicle, 100% cell-free pure enzyme wells; 0.073% of 340,000 active; P14735; activation, % at 5.96 µM;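 active = activation above the mean of all tested compounds plus 3 SD, set per screening campaign, cut at about 17% in these data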
# Myeloid diff 2: myeloid differentiation induction; calls only at 10 µM; 1% of 360,000 active; AID 624256; ER-HoxA9 myeloid progenitors, lysozyme-GFP differentiation, flow cytometry;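 active = normalized GFP-positive differentiation at or above the plate's own cutoff, the solvent-only control mean plus 3 SD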;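 also: cells exposed to compound for four days before flow analysis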
# CRFBP-R2 block: CRF-BP/CRF-R2 complex antagonism; HEK293 CRF-R2/CRF-BP, CRF-induced calcium fluorescence; inhibition, % at 11.8 µM; 0.59% of 350,000 active; AID 588475;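 active = inhibition of the ligand-induced calcium signal above about 50% at the single tested concentration, limit read from the data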
# Myeloid diff: compounds promoting myeloid differentiation; ER-HoxA9 myeloid progenitors, GFP/Mac1 double-positive flow; 2% of 2,300 active; AID 651706; shares compounds with Myeloid diff 2; calls only;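 active = share of green or green-and-red cells above 9 and 9% in run 1 or 4 and 3% in run 2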
# GFP autofluor: counter-screen for myeloid differentiation promoters: compound fluorescence. shares compounds with Myeloid diff 2. ER-HoxA9 myeloid progenitors, no estrogen, GFP autofluorescence flow cytometry; vehicle wells 0%, positive control 100%. fluorescence response, % (concentration not given with the values). 7.4% of 2,300 active;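 active = over 5% cells positive for green fluorescent reporter, or over 2% positive for both it and APC stain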;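 also: range taken on the double positive population between DMSO and positive control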
# * hit, by the source's call; i = inactive; nt = no result shown; + = active, no number. Sampled rows, rich in hits. Any-hit rate of the full collection: about 2.6%.
SMILES,TPT1 inhibitor,CRFR2-BP ag,IDE cell inh,IDE act,Myeloid diff 2,CRFBP-R2 block,Myeloid diff,GFP autofluor
OC(COCC1CC=CCC1)Cn1cnc2ccccc21 (stereo not given),-5.5,-3.4,3.9,2.5,i,-2.3,nt,nt
COc1ccc(-c2sc3cc(OC)c(OC)cc3c2-c2ccc(O)cc2)cc1,nt,-1.0,-2.1,1.6,i,9.8,i,0.3
CSc1nc2nc(Cl)c(Cl)nc2[nH]1,nt,3.9,nt,nt,i,16.5,nt,nt
O=C(O)/C=C/c1ccc(-n2ccnc2)cc1,-0.7,0.4,3.7,6.7,i,3.7,nt,nt
Cc1nn(-c2ccccc2)c2sc(C(=O)NNC(=O)COc3ccccc3)cc12,-2.8,0.4,-0.4,-2.7,+,11.1,i,0.0
CN1CCN(CCCc2c3c(cc4c2CCC4)CCC3)CC1,-0.7,0.0,3.4,5.5,i,2.7,nt,nt
FC(F)(F)c1ccc(-n2ccnc2)nc1,-7.3,-0.8,5.9,3.2,+,2.0,i,0.5
CCC(C)[C@H](NC(=O)NCc1ccccc1Cl)C(=O)OC (stereo not given in full),-1.5,-1.1,5.8,7.1,i,1.5,i,0.5
C/C(N)=C(/C#N)C(=O)COC(=O)c1cc(C)n(-c2ccc(F)cc2)c1C,3.4,-1.9,2.7,-0.5,+,7.8,+,0.0
Cc1ccc2nc(SCC(=O)Nc3cccc(S(=O)(=O)NC4=NCCCCC4)c3)[nH]c2c1,-1.8,-1.0,7.4,-4.8,i,-8.8,i,96.1*
COc1ccc(NC(=S)N2CCCN(Cc3cc(C)ccc3C)C2)cc1,-0.9,-2.9,-3.5,8.9,i,-3.5,nt,nt
Cc1ccc(NC(=O)CN(C)Cc2cc(=O)n3ccsc3n2)cc1,6.6,-0.4,-3.0,-1.2,i,-7.1,i,1.3
COc1ccc(N2CC(C(=O)OCC(=O)c3ccc(C)cc3)CC2=O)cc1 (stereo not given),-0.1,-0.8,1.6,6.9,+,22.6,i,0.3
COc1cc(S(=O)(=O)NCC2CCCO2)ccc1Br (stereo not given),2.3,1.0,-6.0,4.5,i,22.0,i,0.3
CCn1cc(C(=O)NN)c(=O)c2cc(F)c(NC3CCCCC3)cc21,nt,-0.4,nt,2.0,i,-7.9,i,0.6
O=C(c1cc2ccccc2oc1=O)N(Cc1cccs1)Cc1cccs1,3.0,0.5,-3.0,3.4,i,10.5,nt,nt
O=C(NCc1ccccc1)c1ccc(S(=O)(=O)N2CCCC2)cc1,-4.4,0.4,2.1,5.6,i,9.0,nt,nt
COc1ccc(-c2sc3cc4c(cc3c2C#Cc2cncn2C)OCO4)cc1,nt,-1.2,-2.5,3.1,nt,15.6,nt,nt
Cc1ccc2nc(-c3ccc(NS(C)(=O)=O)cc3)cc(-c3ccccc3)c2c1,-1.1,6.2,3.7,2.9,i,-61.5,nt,nt
Cc1cc(C)n2nc3nc4c(cc3c2n1)CCCC4,-24.3,9.0,-1.8,-5.3,i,-2.1,i,0.0
CCc1nc2ccc(C(=O)N3CCN(c4ccccc4)CC3)cn2c1N(CCC(C)C)CCN(C)C,nt,nt,nt,nt,i,nt,nt,nt
Cc1cc(C)c(C)c(S(=O)(=O)N2CCC(C(=O)Nc3ccc(S(=O)(=O)N4CCOCC4)cc3)CC2)c1C,-0.1,4.3,2.1,3.7,i,-25.4,i,0.0
O=C(CCC(=O)N1CCOc2ccc(Cl)cc21)NCCCN1CCN(c2ccccc2F)CC1,-1.7,0.4,-1.8,-4.5,i,-13.4,i,0.0
CC(C)NC(=O)N(C)C[C@H]1Oc2ccc(NS(=O)(=O)c3cccs3)cc2C(=O)N([C@H](C)CO)C[C@@H]1C,nt,-0.9,6.4,-1.2,i,2.7,i,0.0
O=S(=O)(c1ccc(F)cc1)N1CCN(C(=S)NCC2CCCO2)CC1 (stereo not given),6.0,-0.2,1.4,2.8,i,-1.4,nt,nt
SMILES,TPT1 inhibitor,CRFR2-BP ag,IDE cell inh,IDE act,Myeloid diff 2,CRFBP-R2 block,Myeloid diff,GFP autofluor
CC(=O)Nc1c2c3c(cccc3n(C)c1=O)C(=O)c1ccccc1-2,-27.9,3.5,3.1,0.0,i,-1.0,nt,nt
O=C(CCN1C(=O)C2C3C=CC(C4CC34)C2C1=O)Nc1ccc(Cl)cc1O (stereo not given),-3.0,1.5,7.6,5.1,+,-18.9,i,0.0
OC[C@@H]1CN(Cc2ccccc2)C[C@H](n2cnc3c(NC4CCCC4)ncnc32)O1,nt,nt,nt,nt,i,nt,nt,nt
CNC[C@H](CC1CCCCC1)NC[C@H](CO)NCCc1cccc(C(F)(F)F)c1,-1.6,7.1,-7.0,6.3,+,-15.2,i,4.8
CCCC(=O)Nc1sc(C)c(C)c1C#N,0.6,-6.6,-1.4,-2.1,i,15.7,nt,nt
O=C(O)CCC(=O)Nc1ccc(S(=O)(=O)c2ccc(NC(=O)CCC(=O)O)cc2)cc1,-3.9,-0.5,7.4,2.6,i,7.0,nt,nt
O=C(Nc1cnc2ccccc2c1)N1CCOCC1,-0.6,0.4,3.7,-4.0,i,-2.5,i,0.0
O=C1CCC/C(=N/NC(=O)c2cc(NS(=O)(=O)c3cccs3)cc(NS(=O)(=O)c3cccs3)c2)C1,10.6,5.8,-3.3,-1.0,i,-1.5,nt,nt
CCCCN1C(=O)c2ccc(C(=O)Nc3cccc(C)c3C)cc2C1=O,-3.9,0.2,-2.4,5.2,i,-0.5,nt,nt
CCCc1nnc(NC(=O)CCC(=O)N2CCN(c3ccccc3)CC2)s1,0.6,6.5,-6.2,-0.9,i,9.7,i,0.0
CC(C)N(C(=O)CN(C#N)c1nc(N(C)C)nc(N(C)C)n1)c1ccccc1,-3.0,-2.5,3.1,-2.9,i,0.0,i,0.0
Nc1ccc2nc(N)sc2c1,nt,0.0,nt,0.5,i,2.6,nt,nt
O=c1c2c(nc3nc(CCc4ccccc4)[nH]n13)CCC2,-1.7,-0.4,2.6,-2.8,+,7.9,i,0.0
COc1ccc(S(=O)(=O)Nc2cccc3c2O[C@H](CN(C)Cc2ccc(Oc4ccccc4)cc2)[C@@H](C)CN([C@H](C)CO)C3=O)cc1,nt,1.1,9.1,-7.5,i,-0.2,nt,nt
COc1cccc(N2CCN(C(=O)C3CCN(S(=O)(=O)c4ccc5c(c4)CC(C)N5C(C)=O)CC3)CC2)c1 (stereo not given),-0.7,-1.2,-1.1,-1.9,i,6.0,nt,nt
COc1ccc(/C=C/C(=O)O)cc1Cl,-0.2,-0.8,-3.0,-0.7,i,16.5,nt,nt
Cc1ccccc1C(=O)c1cccn1CC(=O)NCCCN1CCc2ccccc2C1,-0.6,-0.4,2.7,2.0,i,9.4,nt,nt

# Bioassay records: PubChem, several laboratories
